Laboratory results reported in PubChem BioAssay AID1434 (Sanford-Burnham Center for Chemical Genomics, 2008).
The campaign covered roughly 220,000 compounds. About 1,600 (0.73%) were called active.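 The calls were made as follows: active = mean inhibition across duplicate retests at 20 µM reaching about 50% (limit read from the data); inactive = the rest, inconclusive results apart.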 Only a selection was taken, and actives are over-represented in it overall.

Molecular target: Runt-related transcription factor 1 (Homo sapiens) + Core-binding factor subunit beta (Homo sapiens) (UniProt Q01196+Q13951)
Sequence (Q01196 whole entry, looked up): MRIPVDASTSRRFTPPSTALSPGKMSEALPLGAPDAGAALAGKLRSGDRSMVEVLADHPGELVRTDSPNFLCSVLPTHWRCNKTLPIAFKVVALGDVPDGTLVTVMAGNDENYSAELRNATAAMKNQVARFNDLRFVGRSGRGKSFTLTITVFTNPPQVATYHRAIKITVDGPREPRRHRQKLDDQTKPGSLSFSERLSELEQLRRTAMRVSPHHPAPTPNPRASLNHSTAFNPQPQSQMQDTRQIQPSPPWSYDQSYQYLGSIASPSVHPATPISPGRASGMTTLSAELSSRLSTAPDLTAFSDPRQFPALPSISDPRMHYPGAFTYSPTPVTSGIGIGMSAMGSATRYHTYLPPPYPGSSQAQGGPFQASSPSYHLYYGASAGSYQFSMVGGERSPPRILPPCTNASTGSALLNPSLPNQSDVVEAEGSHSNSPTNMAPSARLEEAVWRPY
Sequence (Q13951 whole entry, looked up): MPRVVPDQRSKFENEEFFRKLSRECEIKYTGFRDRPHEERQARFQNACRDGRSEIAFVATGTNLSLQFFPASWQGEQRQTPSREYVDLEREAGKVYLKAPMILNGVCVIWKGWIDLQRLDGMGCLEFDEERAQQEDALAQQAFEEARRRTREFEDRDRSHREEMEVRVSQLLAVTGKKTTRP
Test: inhibitors of RUNX1 Runt–CBFb-SMMHC binding, primary screen, biochemical, FRET, Cerulean-Runt, Venus-CBFb-SMMHC, uHTS (AID 1434);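 also: 0% = DMSO wells and 100% = wells with excess untagged CBFb-SMMHC; inhibitors lower the FRET ratio by blocking Runt binding to CBFb-SMMHC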
Conditions: Cerulean-Runt/Venus-CBFb-SMMHC FRET ratio 530/480, 1 h, at 20 µM, stronger effect = higher value

Row | SMILES | inhibition | inhibition (retest duplicate average)
1 | CN(C)NC(=O)c1csnc1-c1c(Cl)cccc1Cl | 6% (inactive) | 
2 | CCOC(=O)CNC(=O)CSc1nnc(COc2ccc(Cl)cc2)n1CC | 2.7% (inactive) | 
3 | C/C(=N/OC(=O)c1c(-c2c(F)cccc2Cl)noc1C)c1cnccn1 | 0.1% (inactive) | 
4 | COc1ccc2nc(N3CCCC(O)C3)c(C#N)cc2c1 (stereo not given) | 65% (active) | 72.9%
5 | Cc1cccc(NC(=S)NCc2ccc3[nH]c4c(c3c2)CCCC4)c1 | -0.9% (inactive) | 
6 | COc1ccc(NC(=O)C(Br)C(C)C)cc1 (stereo not given) | 2.9% (inactive) | 
7 | CC(=O)COc1ccc2c(-c3ccccc3)cc(=O)oc2c1 | 3.8% (inactive) | 
8 | CC(C)(C)C(=O)Nc1c(Br)c(C2CC2)nn1-c1ccccc1 | 2.4% (inactive) | 
9 | C/C(N)=C(/C#N)C(=O)COC(=O)CNS(=O)(=O)c1ccc(C)cc1 | -1.2% (inactive) | 
10 | CN1CCN(S(=O)(=O)c2cccc(C(=O)O)c2)CC1 | -1.8% (inactive) | 
11 | Cc1ccc(Cn2c(C)nc3c(c2=O)c2nc4ccccc4nc2n3Cc2ccco2)cc1 | 46.8% (inactive) | 
12 | COC(=O)/C=C\C(=O)Nc1cccc([N+](=O)[O-])c1 | 56% (active) | 62.5%
13 | Nc1nc(Nc2ccccc2)nc(NCCO)c1[N+](=O)[O-] | 0.8% (inactive) | 
14 | CCS(=O)(=O)c1ccc(O)c(NC(=O)COc2ccc(Cl)cc2)c1 | 0.3% (inactive) | 
15 | Cc1cc(NCc2ccco2)n2c(nc3ccccc32)c1C#N | 86.1% (active) | 66%
16 | OC(COCC1COc2ccccc2O1)CN1CCN(c2ccc(F)cc2)CC1 (stereo not given) | 0.5% (inactive) | 
17 | CC(C)=C1C2CCC1C1C(=O)N(NC(=O)c3ccco3)C(=O)C21 (stereo not given) | -1.2% (inactive) | 
18 | CCOC(=O)c1c(NC(=O)NC(C)(C)C)sc2c1CCN(C)C2 | 10.7% (inactive) | 
19 | O=[N+]([O-])c1cccc(-c2nnc3c4ccccc4c4ccccc4n23)c1 | 2.3% (inactive) | 
20 | CC(C)OCCCNC(=O)c1cc(Sc2ccc(F)cc2)nc2ccccc12 | 0.5% (inactive) | 

Row | SMILES | inhibition | inhibition (retest duplicate average)
21 | COc1cc(C(=O)N[C@@H](C)C(=O)NCc2ccco2)cc(OC)c1OC | -2.9% (inactive) | 
22 | CCc1ccc(NC(=O)CSc2nc3ccccc3c(=O)n2CCN2CCOCC2)cc1 | -3.7% (inactive) | 
23 | COc1ccc(/C=N/NC(=O)c2cccc(C(F)(F)F)c2)cc1 | 1.4% (inactive) | 
24 | CCn1c(NC(=O)c2ccccc2)c(-c2cccs2)c(=O)c2ccccc21 | 2.4% (inactive) | 
25 | O=c1oc2cc(O)ccc2cc1-c1ccc(F)cc1 | 61.6% (active) | 71.5%
26 | COc1ccc(CCNC(=O)CCn2c(=O)c3ccccc3n(CC(=O)NCC3CCCO3)c2=O)cc1OC (stereo not given) | -0.3% (inactive) | 
27 | COc1cccc(/C=C/c2ccc3ccccc3n2)c1OC(C)=O | -3.2% (inactive) | 
28 | COc1ccc(-c2cc(-c3ccc(N)cc3)nc(N)c2C#N)cc1OC | 52.8% (inactive) | 46.8%
29 | COc1cccc(C(=O)c2cc3ccc(O)cc3oc2=O)c1 | 165% (active) | 194%
30 | Cc1cc(=O)[nH]c(N/N=C/c2ccc3c(c2)OCCO3)n1 | -9.8% (inactive) | 
31 | NC(=O)c1c(Nc2nc3c(F)cccc3s2)sc2c1CCCC2 | 104% (active) | 175%
32 | CC(C)(C)OC(=O)c1c(N)n(CCCN2CCCC2=O)c2nc3ccccc3nc12 | 124% (active) | 142%
33 | CCOC(=O)c1c(C)c(C(=O)NCCc2ccc(S(N)(=O)=O)cc2)c(C)n1CC | -1.6% (inactive) | 
34 | CSCCC(Nc1ccc(S(=O)(=O)N2CCOCC2)cc1[N+](=O)[O-])C(=O)OCC(=O)N(C(C)C)C(C)C (stereo not given) | -4.8% (inactive) | 
35 | Cc1cc(C)nc(SCc2cn3c(C)cc(C)nc3n2)n1 | -4% (inactive) | 
36 | O=C(Nc1ccc(Cl)cc1)Nc1nnc(/C=C/c2ccccc2)s1 | 6.5% (inactive) | 
37 | Cc1c(Cc2ccccc2)c(=O)oc2cc(OCC(N)=O)ccc12 | 2.5% (inactive) | 
38 | O=C(Oc1c(-c2ccco2)oc2ccccc2c1=O)c1cccnc1 | 92.5% (active) | 70.6%
39 | CCOC(=O)CCc1c(C)c(C#N)c2[nH]c3ccccc3n2c1=O | -6.1% (inactive) | 
40 | CCN(CC)CCn1c(/N=C/c2cc(Br)ccc2O)nc2ccccc21 | -10.6% (inactive) | 

Row | SMILES | inhibition | inhibition (retest duplicate average)
41 | CN(C(=O)CSc1nnc(-c2c[nH]c3ccccc23)o1)C1CCS(=O)(=O)C1 (stereo not given) | 2.4% (inactive) | 
42 | NC(=O)Nc1ccccc1C(=O)NCCc1ccccc1 | 2.1% (inactive) | 
43 | CCCNC(=O)N1CCN(C(=O)NCCC)CC1 | 2.1% (inactive) | 
44 | Cc1cc2oc(=O)cc(CN3CCN(S(=O)(=O)c4cccs4)CC3)c2cc1C(C)C | -6.5% (inactive) | 
45 | CCN(CC)c1ccc2cc(C(N)=O)/c(=N\NC(=O)c3ccncc3)oc2c1 | -128% (inactive) | 
46 | Cc1cc(=O)oc2c(C(=O)c3ccccc3)c(OCC(N)=O)ccc12 | -4.4% (inactive) | 
47 | N#Cc1ccc(Oc2ccc(C(F)(F)F)cc2NC(=O)c2ccc(F)cc2)cc1 | -0.8% (inactive) | 
48 | O=C(CN1CCc2ccccc21)NC(c1ccccc1)c1ccccc1 | -0.8% (inactive) | 
49 | Cn1ncc(Br)c1C(=O)NCc1cccs1 | -0.4% (inactive) | 
50 | CC1CC(C)CN(S(=O)(=O)c2cccc(C(=O)N3C(=O)c4cccc(N)c4C3=O)c2)C1 (stereo not given) | 61.6% (active) | 72.9%
51 | CSc1c(SCc2ccccc2)cnn(Cc2ccccc2)c1=O | 59% (active) | 54.5%
52 | COc1cccc(OCCCN2CCCCCC2)c1 | -44.8% (inactive) | 
53 | Cc1ccccc1NC(=O)c1nn(-c2ccc(F)c(F)c2)ccc1=O | 3.1% (inactive) | 
54 | Cc1cc(C)c2nc(N3CCCC3)c(C#N)cc2c1 | 65% (active) | 86.1%
55 | COc1cc(CNc2ncn[nH]2)ccc1OCc1ccccc1C | -0.6% (inactive) | 
56 | CC(C)(C)c1cc(C(=O)N/N=C/c2ccc([N+](=O)[O-])s2)n[nH]1 | -11.1% (inactive) | 
57 | CCc1ccc2oc(=O)cc(CN3CCCCC3C)c2c1 (stereo not given) | -0.5% (inactive) | 
58 | c1csc(-c2cn3c(n2)SCC3)c1 | -6.8% (inactive) | 
